# Screen size: about 69,000 compounds; about 8,600 (12%) showed an effect of 50% or more. This excerpt belongs to a sample that is enriched for strong results.
# Tested on: Plasmodium berghei
# Test: Screen against P. berghei liver stage (PbLuc), transformed with Luciferase, at 10uM
# Assay type: functional, HepG2
# Details: tested at 10 uM
row,SMILES,INHIBITION
1,Cc1cnn(CC2CCCN2C(=O)c2cnc(-c3ccco3)s2)c1 (stereo not given),15.5%
2,Cn1cc(C2CCCN2Cc2csc(Cc3ccccc3)n2)cn1 (stereo not given),35.9%
3,CNC(=O)c1cccnc1N1CCN(C/C=C/c2ccccc2)CC1,25.1%
4,CC(C)CC(=O)N1CCN(c2cc(N(C)C)cnn2)CC1,22.2%
5,Cc1ccc(CN2CCc3c(CN4CCCC4)n[nH]c3C2)s1,26.5%
6,Cc1ccc(C)c(C(=O)N2CCOC(CCN(C)C)C2)c1 (stereo not given),37.6%
7,CS(=O)(=O)NC1CCN(C(=O)NCc2cccnc2)CC1,59%
8,COc1cc(CCC(=O)NC2CCN(C)CC2)ccc1OCC(F)(F)F,-14.7%
9,CC1CCCN(c2ncc(-c3ccccc3F)c(-c3nccn3C)n2)C1 (stereo not given),75.45%
10,Cc1cccc(CO[C@@H]2CC[C@H]3[C@H]2OCCN3Cc2ccsc2)n1,16.6%
11,CC(C)CN1CCN(S(=O)(=O)c2cn(C)cn2)Cc2cccnc21,48.7%
12,c1cnc(N2CCC3(CCN(CC4CCOC4)CC3)CC2)nc1 (stereo not given),15.6%
13,CC(C(=O)N1CCCN(Cc2cnn(C)c2)CC1)n1ccnc1 (stereo not given),48.1%
14,CN(Cc1cccc(OC(F)(F)F)c1)Cc1cnn(C)c1,-6.51%
15,O=C(NC1CCN(c2cccc(C(F)(F)F)n2)CC1)C1CC1,29%
16,CN(Cc1cccc(F)c1)C(=O)CN1CCCCC1Cn1cncn1 (stereo not given),13.5%
17,Cn1cc(C(=O)NCC2CCN(C(=O)NC3CCCCC3)CC2)cn1,-3.7%
18,Cc1ccc(OCCN2CCCC(c3cc(C(N)=O)[nH]n3)C2)cc1 (stereo not given),15.3%
19,Fc1ccc(CN2CCO[C@H]3[C@H](OCc4ccncc4)CC[C@@H]32)cc1,92.8%
20,Cc1csc2nc3n(c(=O)c12)CCN(C(=O)c1ccncc1)CC3,56.9%
21,Cc1ccc(NC2CCN(C(=O)c3cc4c(s3)CCC4)CC2)nn1,-11.4%
22,COCCC(=O)N[C@H]1CN(c2nc(C)c3c(n2)CCCC3)C[C@@H]1C1CC1,20.4%
23,CCCNC(=O)Nc1ncc(-c2cccnc2)s1,15.5%
24,CSCC(CCO)NC(=O)Nc1cccc(Br)c1C (stereo not given),36.8%
25,CCc1nc(CNCCn2cc(C)cn2)no1,0.914%
26,CC(C)CN1CCc2[nH]cnc2C12CCN(C(=O)c1ccnn1C)CC2,65.8%
27,Cn1cc(CN2CC[C@@H]3[C@@H]2CCN3C(=O)c2cccc(F)c2)cn1,10.1%
28,CC(=O)N1CCN(C(=O)NCc2cccnc2OC(C)C)CC1,48.2%
29,CN(C)C(=O)C1(CCCc2ccccn2)CCN1Cc1nccn1C (stereo not given),5.34%
30,N#Cc1ccc(N2CCC3(CC2)CC(N2CCOCC2)CO3)cc1 (stereo not given),73.2%

# Source: ChEMBL document CHEMBL4513216, “Probing the Open Global Health Chemical Diversity Library for Multistage-Active Starting Points for Next-Generation Antimalarials” (ACS Infect Dis, 2020)
